Holding throughout (assay): DAPPL (digital affinity profiling via proximity ligation, sequencing); 10 mM Tris-HCl pH 7.5, 50 mM NaCl, 1 mM DTT, 4% glycerol, room temperature, 30 min; GST-TFs on glutathione beads, 16-mer random dsDNA library, 0.1% formaldehyde crosslink after washing; high values mean tight binding
One test has as its target T1, FEV (Homo sapiens, UniProt Q99581 1-238).
T1 sequence: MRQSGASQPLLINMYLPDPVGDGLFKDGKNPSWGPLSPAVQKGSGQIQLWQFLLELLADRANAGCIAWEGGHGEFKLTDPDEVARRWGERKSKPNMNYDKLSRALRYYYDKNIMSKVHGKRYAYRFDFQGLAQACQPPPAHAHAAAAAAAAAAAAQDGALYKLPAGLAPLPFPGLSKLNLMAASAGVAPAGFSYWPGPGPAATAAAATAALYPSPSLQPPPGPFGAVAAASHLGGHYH
The conditions noted are these: protein: recombinant; tags: N-terminal GST; dsDNA, one strand shown. The procedure, abridged: (§1)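 In yeast, human transcription factors were expressed with a GST fusion, then pulled down on glutathione beads and given DNA barcodes. Pooled with a tag-only sample, they were exposed to 200 nmole of a 16-mer random double-stranded DNA library (Tris/NaCl/DTT/glycerol buffer, room temperature, 30 min), washed, crosslinked with 0.1% formaldehyde, proximity-ligated using BsaI/T4 ligase for 1 h at 37 °C, PCR-amplified and read on an Illumina NextSeq500. Each hexamer's frequency of reads for a factor, divided by the matching frequency for the tag-only sample, gives the binding signal.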

For a further test, the target named is ETV5 (Homo sapiens, UniProt P41161 1-510). To be noted: protein: recombinant; tags: N-terminal GST; dsDNA, one strand shown. The gist of the method: as §1
The next test deals with HSF1 (Homo sapiens, UniProt Q00613 1-529). The conditions noted are these: protein: recombinant; tags: N-terminal GST; chain copies: 3; dsDNA, one strand shown. The gist of the method:
as §1

In another test the target is T2, SPIC (Homo sapiens, UniProt Q8N5J4 1-248).
T2 sequence: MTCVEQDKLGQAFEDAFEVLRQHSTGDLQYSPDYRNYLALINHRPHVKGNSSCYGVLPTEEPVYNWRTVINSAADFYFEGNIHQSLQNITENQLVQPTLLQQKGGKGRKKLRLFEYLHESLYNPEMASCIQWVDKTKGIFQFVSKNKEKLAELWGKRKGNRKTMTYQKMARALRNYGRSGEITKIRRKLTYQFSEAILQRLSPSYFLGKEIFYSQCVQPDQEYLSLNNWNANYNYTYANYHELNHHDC
The conditions noted are these: protein: recombinant; tags: N-terminal GST; dsDNA, one strand shown. The procedure, abridged: as §1

The target of the next test is ELF4 (Homo sapiens, UniProt Q99607 1-663). The conditions noted are these: protein: recombinant; tags: N-terminal GST; dsDNA, one strand shown. The gist of the method:
as §1

A further test addresses T3, ELK4 (Homo sapiens, UniProt P28324-2 1-405).
T3 sequence: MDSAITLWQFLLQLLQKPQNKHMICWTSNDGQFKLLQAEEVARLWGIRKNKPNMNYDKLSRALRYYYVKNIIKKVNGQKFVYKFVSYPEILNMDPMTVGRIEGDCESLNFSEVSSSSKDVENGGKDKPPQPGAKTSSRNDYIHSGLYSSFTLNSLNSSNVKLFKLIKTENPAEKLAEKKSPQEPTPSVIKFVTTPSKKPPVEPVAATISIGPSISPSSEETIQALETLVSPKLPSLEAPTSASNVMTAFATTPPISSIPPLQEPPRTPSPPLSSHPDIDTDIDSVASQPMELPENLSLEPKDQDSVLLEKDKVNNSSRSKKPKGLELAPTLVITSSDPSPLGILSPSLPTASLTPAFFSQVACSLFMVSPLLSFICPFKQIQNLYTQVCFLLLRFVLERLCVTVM
The conditions noted are these: protein: recombinant; tags: N-terminal GST; dsDNA, one strand shown. The procedure, abridged:
as §1

The target in another test is T4, ETV2 (Homo sapiens, UniProt O00321 1-342).
T4 sequence: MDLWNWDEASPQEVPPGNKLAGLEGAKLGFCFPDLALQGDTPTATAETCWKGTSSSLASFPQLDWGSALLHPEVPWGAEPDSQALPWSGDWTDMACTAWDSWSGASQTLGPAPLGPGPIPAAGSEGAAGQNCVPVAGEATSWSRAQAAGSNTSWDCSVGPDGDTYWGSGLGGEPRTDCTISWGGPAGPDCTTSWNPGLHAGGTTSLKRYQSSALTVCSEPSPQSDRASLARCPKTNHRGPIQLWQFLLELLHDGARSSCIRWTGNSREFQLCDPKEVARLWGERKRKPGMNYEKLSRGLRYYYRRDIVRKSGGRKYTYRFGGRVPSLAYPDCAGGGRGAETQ
To be noted: protein: recombinant; tags: N-terminal GST; dsDNA, one strand shown. The gist of the method:
as §1

A further test addresses T5, ELF3 (Homo sapiens, UniProt P78545 1-371).
T5 sequence: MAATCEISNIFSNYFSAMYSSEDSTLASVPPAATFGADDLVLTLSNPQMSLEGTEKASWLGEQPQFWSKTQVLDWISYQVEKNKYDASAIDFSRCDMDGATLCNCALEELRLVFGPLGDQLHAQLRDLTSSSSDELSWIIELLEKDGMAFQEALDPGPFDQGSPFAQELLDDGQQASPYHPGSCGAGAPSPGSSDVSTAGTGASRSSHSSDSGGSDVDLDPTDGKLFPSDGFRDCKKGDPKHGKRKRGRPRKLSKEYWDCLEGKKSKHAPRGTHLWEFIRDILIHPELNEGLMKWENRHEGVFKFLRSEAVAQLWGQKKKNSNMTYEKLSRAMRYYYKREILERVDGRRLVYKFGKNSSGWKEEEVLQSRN
The conditions noted are these: protein: recombinant; tags: N-terminal GST; dsDNA, one strand shown. The procedure, abridged: as §1

The target in another test is CRX (Homo sapiens, UniProt O43186 1-299). The conditions noted are these: protein: recombinant; tags: N-terminal GST; dsDNA, one strand shown. The procedure, abridged: as §1
For a further test, the target named is ETV1 (Homo sapiens, UniProt P50549 1-477). To be noted: protein: recombinant; tags: N-terminal GST; dsDNA, one strand shown. The procedure, abridged: as §1
ETV1, sequence (P50549 whole entry): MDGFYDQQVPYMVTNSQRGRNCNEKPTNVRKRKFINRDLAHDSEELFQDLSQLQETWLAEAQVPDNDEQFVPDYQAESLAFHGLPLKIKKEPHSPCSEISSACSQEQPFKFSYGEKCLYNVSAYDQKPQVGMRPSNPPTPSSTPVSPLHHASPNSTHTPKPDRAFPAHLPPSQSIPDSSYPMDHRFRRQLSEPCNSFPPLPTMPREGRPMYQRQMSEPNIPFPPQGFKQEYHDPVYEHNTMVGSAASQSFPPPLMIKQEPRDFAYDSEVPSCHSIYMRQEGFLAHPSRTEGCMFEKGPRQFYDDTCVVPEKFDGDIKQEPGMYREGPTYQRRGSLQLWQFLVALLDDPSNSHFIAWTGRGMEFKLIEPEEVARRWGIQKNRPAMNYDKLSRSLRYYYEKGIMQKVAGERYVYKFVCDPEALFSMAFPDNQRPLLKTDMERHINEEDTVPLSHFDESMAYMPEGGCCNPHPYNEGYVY

ELF4, sequence (Q99607 whole entry): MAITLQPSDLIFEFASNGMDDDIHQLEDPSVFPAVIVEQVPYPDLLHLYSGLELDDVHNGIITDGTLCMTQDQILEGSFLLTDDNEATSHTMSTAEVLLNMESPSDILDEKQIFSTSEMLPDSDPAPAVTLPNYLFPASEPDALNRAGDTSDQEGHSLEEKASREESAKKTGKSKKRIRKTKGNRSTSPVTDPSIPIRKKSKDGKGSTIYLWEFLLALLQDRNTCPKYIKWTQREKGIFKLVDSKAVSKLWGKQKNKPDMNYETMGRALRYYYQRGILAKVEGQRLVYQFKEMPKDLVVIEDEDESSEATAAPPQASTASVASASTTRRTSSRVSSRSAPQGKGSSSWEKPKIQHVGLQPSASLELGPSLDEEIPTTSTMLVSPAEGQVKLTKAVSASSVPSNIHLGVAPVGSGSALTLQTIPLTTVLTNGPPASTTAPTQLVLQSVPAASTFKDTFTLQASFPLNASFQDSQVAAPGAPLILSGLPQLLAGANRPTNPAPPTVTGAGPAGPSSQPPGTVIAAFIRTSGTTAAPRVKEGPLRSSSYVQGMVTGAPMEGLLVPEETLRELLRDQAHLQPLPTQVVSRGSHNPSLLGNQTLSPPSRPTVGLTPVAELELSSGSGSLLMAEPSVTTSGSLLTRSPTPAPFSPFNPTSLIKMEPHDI
HSF1, sequence (Q00613 whole entry): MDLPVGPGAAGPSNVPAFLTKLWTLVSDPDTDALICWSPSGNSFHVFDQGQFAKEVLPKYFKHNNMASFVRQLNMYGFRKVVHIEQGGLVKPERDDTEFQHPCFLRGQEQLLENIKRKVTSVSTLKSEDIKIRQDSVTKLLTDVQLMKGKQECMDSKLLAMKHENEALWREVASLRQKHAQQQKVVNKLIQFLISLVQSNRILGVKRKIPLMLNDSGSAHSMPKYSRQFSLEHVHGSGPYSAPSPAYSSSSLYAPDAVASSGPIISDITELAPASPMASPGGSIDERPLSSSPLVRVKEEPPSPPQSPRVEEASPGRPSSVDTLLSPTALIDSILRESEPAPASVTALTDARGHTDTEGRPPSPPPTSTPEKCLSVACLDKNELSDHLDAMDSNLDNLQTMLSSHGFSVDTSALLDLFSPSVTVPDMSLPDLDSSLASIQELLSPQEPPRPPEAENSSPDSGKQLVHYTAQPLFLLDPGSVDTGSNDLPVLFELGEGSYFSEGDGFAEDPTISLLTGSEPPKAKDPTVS
ETV5, sequence (P41161 whole entry): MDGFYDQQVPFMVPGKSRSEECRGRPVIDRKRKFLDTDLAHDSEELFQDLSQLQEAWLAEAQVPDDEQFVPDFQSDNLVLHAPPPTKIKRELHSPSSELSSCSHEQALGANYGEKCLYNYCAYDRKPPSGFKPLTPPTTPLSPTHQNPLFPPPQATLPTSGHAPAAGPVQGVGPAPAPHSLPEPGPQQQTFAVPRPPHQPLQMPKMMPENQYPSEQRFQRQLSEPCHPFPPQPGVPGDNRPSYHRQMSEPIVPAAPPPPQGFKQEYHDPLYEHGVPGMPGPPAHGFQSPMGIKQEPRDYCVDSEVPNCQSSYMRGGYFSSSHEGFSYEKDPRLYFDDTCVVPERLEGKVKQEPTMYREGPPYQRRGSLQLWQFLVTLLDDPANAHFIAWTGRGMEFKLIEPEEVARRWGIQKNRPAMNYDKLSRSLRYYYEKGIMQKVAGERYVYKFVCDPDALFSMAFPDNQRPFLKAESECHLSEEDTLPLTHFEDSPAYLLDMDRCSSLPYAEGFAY
CRX, sequence (O43186 whole entry): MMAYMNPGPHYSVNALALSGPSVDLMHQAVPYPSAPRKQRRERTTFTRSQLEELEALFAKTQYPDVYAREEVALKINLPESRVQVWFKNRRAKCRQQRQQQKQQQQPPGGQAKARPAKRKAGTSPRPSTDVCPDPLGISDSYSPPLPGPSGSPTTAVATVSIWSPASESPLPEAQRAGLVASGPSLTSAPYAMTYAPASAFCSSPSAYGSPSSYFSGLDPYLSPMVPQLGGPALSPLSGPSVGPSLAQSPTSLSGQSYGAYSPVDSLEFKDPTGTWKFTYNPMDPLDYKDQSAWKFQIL

For the sequence CCTCAT, the binding signal with FEV is 1.26 fold enrichment (6-mer frequency, TF over GST control); in the test with ETV5, 1.31 fold enrichment (6-mer frequency, TF over GST control); with HSF1, 1.08 fold enrichment (6-mer frequency, TF over GST control); with SPIC it was 1.45 fold enrichment (6-mer frequency, TF over GST control); with ELF4 it was 1.39 fold enrichment (6-mer frequency, TF over GST control); in the test with ELK4, 1.3 fold enrichment (6-mer frequency, TF over GST control). The binding signal in the test with ETV2 was 1.1 fold enrichment (6-mer frequency, TF over GST control); with ELF3, 1.27 fold enrichment (6-mer frequency, TF over GST control); with CRX, 1.1 fold enrichment (6-mer frequency, TF over GST control); with ETV1, 1.37 fold enrichment (6-mer frequency, TF over GST control).
